Results from the supplement of paper PMC6555819.

Experiments:
Assay in all cases: PBM binding z-score (relative to random genomic background probes); higher = stronger binding; sequences stand for … in GC…GCGATTGACAGCGTAGAATGAAGG
[1] = system: FXR:RXRa (NR concentration 270 nM, RXRa partner concentration 90 nM)
Procedure, shortened: (§1)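 Binding z-scores were set against random background probes. The data came from custom Agilent 4×180K protein-binding microarrays carrying double-stranded probes with 34-nt variable regions, incubated 1 h with ligand-free nuclear receptor dimers. Partner-specific antibodies detected binding, and scanned fluorescence was regression-normalized.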

[2] = system: LXRa:RXRa (NR concentration 270 nM, RXRa partner concentration 90 nM)
Procedure, shortened: as §1

[3] = system: LXRa homodimer (NR concentration 270 nM)
Procedure, shortened: as §1

[4] = system: LXRb:RXRa (NR concentration 270 nM, RXRa partner concentration 90 nM)
Procedure, shortened: as §1

[5] = system: LXRb homodimer (NR concentration 270 nM)
Procedure, shortened: as §1

[6] = system: PPARa:RXRa (NR concentration 270 nM, RXRa partner concentration 90 nM)
Procedure, shortened: as §1

[7] = system: PPARg:RXRa (NR concentration 180 nM, RXRa partner concentration 90 nM)
Procedure, shortened: as §1

[8] = system: PPARg:RXRa 270nM:90nM, anti-RXR (NR concentration 270 nM, RXRa partner concentration 90 nM)
Procedure, shortened: as §1

[9] = system: PPARg:RXRa 30nM:10nM, anti-RXR (NR concentration 30 nM, RXRa partner concentration 10 nM)
Procedure, shortened: as §1

[10] = system: PPARg:RXRa 90nM:30nM, anti-RXR (NR concentration 90 nM, RXRa partner concentration 30 nM)
Procedure, shortened: as §1

[11] = system: PPARg:RXRa DBDmut IVT, anti-RXR (DBD mutation: RXRa K156A/R161A, NR concentration 270 nM, RXRa partner concentration 90 nM)
Procedure, shortened: as §1

[12] = system: PPARg:RXRa IVT, anti-PPARg (NR concentration 270 nM, RXRa partner concentration 90 nM)
Procedure, shortened: as §1

[13] = system: PPARg DBDmut:RXRa IVT, anti-PPARg (DBD mutation: PPARg1 K132A/R137A, NR concentration 270 nM, RXRa partner concentration 90 nM)
Procedure, shortened: as §1

[14] = system: PPARg DBDmut IVT, anti-PPARg (DBD mutation: PPARg1 K132A/R137A, NR concentration 270 nM)
Procedure, shortened: as §1

[15] = system: PPARg homodimer (NR concentration 180 nM)
Procedure, shortened: as §1

[16] = system: PXR:RXRa (NR concentration 270 nM, RXRa partner concentration 90 nM)
Procedure, shortened: as §1

[17] = system: PXR homodimer (NR concentration 270 nM)
Procedure, shortened: as §1

[18] = system: RARa:RXR (NR concentration 270 nM, RXRa partner concentration 90 nM)
Procedure, shortened: as §1

[19] = system: RARa homodimer (NR concentration 270 nM)
Procedure, shortened: as §1

[20] = system: RARb:RXRa (NR concentration 270 nM, RXRa partner concentration 90 nM)
Procedure, shortened: as §1

Sequence | PBM binding z-score [1] | PBM binding z-score [2] | PBM binding z-score [3] | PBM binding z-score [4] | PBM binding z-score [5] | PBM binding z-score [6] | PBM binding z-score [7] | PBM binding z-score [8] | PBM binding z-score [9] | PBM binding z-score [10] | PBM binding z-score [11] | PBM binding z-score [12] | PBM binding z-score [13] | PBM binding z-score [14] | PBM binding z-score [15] | PBM binding z-score [16] | PBM binding z-score [17] | PBM binding z-score [18] | PBM binding z-score [19] | PBM binding z-score [20]
CTCGAAAAGTCGGTTGAGGTGAGTATACGGATAA | 0.673 | 0.0454 | -0.319 | -4.02e-05 | -0.053 | 0.458 | -0.07 | -0.172 | 0.085 | -0.0769 | -0.249 | 0.59 | -0.0972 | -0.5 | 0.0605 | -0.0703 | -0.0272 | 1.45 | 0.0114 | 0.371
ACAACGAGGGCAATGAGTTGATAGCACGGGTGGC | 0.234 | 0.0424 | -0.326 | -0.109 | -0.343 | 0.835 | 1.33 | 0.403 | -0.00945 | 0.211 | 2.73 | 2.02 | 0.439 | 0.354 | 0.382 | 1.76 | 4.64 | 0.401 | -0.285 | 2.15
TAGCCTAAGTCAGATCGGGCCAGTATACGCTATA | 0.0829 | -0.914 | -0.748 | -0.879 | -0.805 | -0.43 | 0.157 | -0.628 | -0.321 | -0.556 | -0.799 | -0.632 | -0.42 | -0.19 | -0.984 | -0.436 | -0.363 | -0.593 | -0.92 | -0.258
ATCGAAAGGTCGAGGTGAGTATCGAGAAAGGGAA | 4.43 | 3.37 | -0.107 | 2.73 | 0.435 | 4.56 | 3.35 | 3.74 | 1.49 | 2.48 | 0.319 | 2.07 | 0.156 | 0.836 | 1.5 | 2.44 | 0.217 | 3.52 | 0.474 | 4.2
GCAGACAGGTGAAACGCAGGTAACTCTGGGTGGC | -0.204 | -0.034 | -0.674 | -0.472 | -1.14 | 0.489 | 0.484 | 0.284 | -0.673 | -0.347 | 1.28 | 0.558 | -1.09 | -1.05 | -0.859 | -0.322 | -1.1 | 0.0559 | -1.16 | 0.63
CCAACTGGGGCAAAGGTTACCATACTCAGTACGA | 1.45 | 1.76 | 0.221 | 2.29 | -0.694 | 6.03 | 11.6 | 9.99 | 9.26 | 10.5 | 6.6 | 6.7 | 0.471 | -0.285 | 1.54 | 2.39 | 0.017 | 4.34 | 0.873 | 2.65
TTACCAAGGTGAAAGGTCTTTGATGCACGCCTTG | 1.27 | 1.01 | -0.494 | 1.07 | -0.549 | 3.54 | 5.56 | 6.21 | 4.99 | 6.07 | 2.19 | 4.37 | 0.282 | 0.356 | 1.16 | 1.19 | -0.419 | 1.96 | 0.0646 | 1.96
